# Measured values reported in article PMC7862700, “An all-to-all approach to the identification of sequence-specific readers for epigenetic DNA modifications on cytosine”.
# How the values were obtained:
# Experiment in all cases: DAPPL (digital affinity profiling via proximity ligation, sequencing); 10 mM Tris-HCl pH 7.5, 50 mM NaCl, 1 mM DTT, 4% glycerol, room temperature, 30 min; GST-TFs on glutathione beads, 16-mer random dsDNA library, 0.1% formaldehyde crosslink after washing; high values mean tight binding
# HSF1 = HSF1 (Homo sapiens, UniProt Q00613 1-529); settings: protein: recombinant; tags: N-terminal GST; chain copies: 3; dsDNA, one strand shown
# HSF1, sequence (Q00613 whole entry, the tested form may be a part): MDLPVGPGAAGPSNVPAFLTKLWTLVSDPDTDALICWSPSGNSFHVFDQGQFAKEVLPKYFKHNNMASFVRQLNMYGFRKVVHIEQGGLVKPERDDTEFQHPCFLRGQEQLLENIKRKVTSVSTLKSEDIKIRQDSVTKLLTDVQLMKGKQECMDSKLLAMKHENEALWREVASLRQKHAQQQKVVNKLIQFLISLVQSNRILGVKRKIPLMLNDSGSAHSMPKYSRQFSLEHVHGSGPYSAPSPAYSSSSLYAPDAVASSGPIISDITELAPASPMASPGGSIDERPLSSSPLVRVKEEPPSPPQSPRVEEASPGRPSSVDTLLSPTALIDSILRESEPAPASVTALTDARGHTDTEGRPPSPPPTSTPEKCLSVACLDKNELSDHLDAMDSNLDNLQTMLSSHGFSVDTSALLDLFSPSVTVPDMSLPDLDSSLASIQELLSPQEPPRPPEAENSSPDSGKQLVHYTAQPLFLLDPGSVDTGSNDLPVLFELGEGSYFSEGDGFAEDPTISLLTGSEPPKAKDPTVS
# Procedure, shortened: (§1)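 After expression in yeast as GST fusions, human transcription factors were bound to glutathione beads, DNA-barcoded and mixed with a tag-only sample. The pools were incubated with 200 nmole of a 16-mer random double-stranded DNA library in Tris/NaCl/DTT/glycerol buffer (30 min, room temperature), washed and crosslinked with 0.1% formaldehyde. Proximity ligation with BsaI/T4 ligase ran for 1 h at 37 °C, before PCR amplification and sequencing on an Illumina NextSeq500. Binding signal is a hexamer's read frequency for a factor divided by its frequency for the tag-only sample.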
# SPIC = target: T1, SPIC (Homo sapiens, UniProt Q8N5J4 1-248); settings: protein: recombinant; tags: N-terminal GST; dsDNA, one strand shown
# T1 sequence: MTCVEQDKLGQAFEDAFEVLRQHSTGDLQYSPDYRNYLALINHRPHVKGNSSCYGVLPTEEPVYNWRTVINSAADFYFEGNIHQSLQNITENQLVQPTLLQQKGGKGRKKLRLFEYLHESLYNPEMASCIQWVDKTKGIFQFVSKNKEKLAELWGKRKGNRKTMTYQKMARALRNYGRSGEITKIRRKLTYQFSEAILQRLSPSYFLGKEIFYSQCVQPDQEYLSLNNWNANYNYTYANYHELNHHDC
# Procedure, shortened: as §1
# ELK4 = target: T2, ELK4 (Homo sapiens, UniProt P28324-2 1-405); settings: protein: recombinant; tags: N-terminal GST; dsDNA, one strand shown
# T2 sequence: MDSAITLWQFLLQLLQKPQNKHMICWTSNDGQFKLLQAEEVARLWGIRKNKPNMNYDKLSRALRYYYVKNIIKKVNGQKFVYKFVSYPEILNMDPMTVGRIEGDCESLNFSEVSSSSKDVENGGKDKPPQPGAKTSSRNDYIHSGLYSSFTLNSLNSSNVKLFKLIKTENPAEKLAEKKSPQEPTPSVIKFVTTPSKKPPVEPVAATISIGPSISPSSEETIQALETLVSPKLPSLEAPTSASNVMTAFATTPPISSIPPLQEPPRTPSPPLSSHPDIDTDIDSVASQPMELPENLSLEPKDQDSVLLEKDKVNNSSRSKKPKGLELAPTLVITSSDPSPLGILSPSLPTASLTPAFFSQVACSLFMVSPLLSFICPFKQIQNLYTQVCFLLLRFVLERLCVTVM
# Procedure, shortened: as §1
# ELF3 = target: T3, ELF3 (Homo sapiens, UniProt P78545 1-371); settings: protein: recombinant; tags: N-terminal GST; dsDNA, one strand shown
# T3 sequence: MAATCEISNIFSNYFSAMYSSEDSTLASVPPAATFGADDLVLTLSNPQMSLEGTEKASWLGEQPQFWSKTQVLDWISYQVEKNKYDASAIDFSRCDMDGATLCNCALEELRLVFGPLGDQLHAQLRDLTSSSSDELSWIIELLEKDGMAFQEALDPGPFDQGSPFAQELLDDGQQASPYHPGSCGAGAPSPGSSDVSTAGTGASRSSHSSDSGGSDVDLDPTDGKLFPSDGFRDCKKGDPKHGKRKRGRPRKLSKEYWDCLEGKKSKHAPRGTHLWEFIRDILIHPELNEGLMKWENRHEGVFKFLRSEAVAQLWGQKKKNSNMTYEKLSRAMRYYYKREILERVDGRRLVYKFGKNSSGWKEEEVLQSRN
# Procedure, shortened: as §1
# CRX = CRX (Homo sapiens, UniProt O43186 1-299); settings: protein: recombinant; tags: N-terminal GST; dsDNA, one strand shown
# CRX, sequence (O43186 whole entry): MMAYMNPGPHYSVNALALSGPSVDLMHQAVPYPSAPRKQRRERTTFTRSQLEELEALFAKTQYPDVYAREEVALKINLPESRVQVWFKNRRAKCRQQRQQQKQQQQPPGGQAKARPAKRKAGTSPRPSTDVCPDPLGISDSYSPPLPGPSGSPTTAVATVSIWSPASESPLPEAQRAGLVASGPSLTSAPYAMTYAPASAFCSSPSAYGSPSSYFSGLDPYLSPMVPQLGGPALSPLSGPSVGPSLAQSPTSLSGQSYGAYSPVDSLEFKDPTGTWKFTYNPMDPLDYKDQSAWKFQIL
# Procedure, shortened: as §1
# ERF = target: T4, ERF (Homo sapiens, UniProt P50548 1-548); settings: protein: recombinant; tags: N-terminal GST; dsDNA, one strand shown
# T4 sequence: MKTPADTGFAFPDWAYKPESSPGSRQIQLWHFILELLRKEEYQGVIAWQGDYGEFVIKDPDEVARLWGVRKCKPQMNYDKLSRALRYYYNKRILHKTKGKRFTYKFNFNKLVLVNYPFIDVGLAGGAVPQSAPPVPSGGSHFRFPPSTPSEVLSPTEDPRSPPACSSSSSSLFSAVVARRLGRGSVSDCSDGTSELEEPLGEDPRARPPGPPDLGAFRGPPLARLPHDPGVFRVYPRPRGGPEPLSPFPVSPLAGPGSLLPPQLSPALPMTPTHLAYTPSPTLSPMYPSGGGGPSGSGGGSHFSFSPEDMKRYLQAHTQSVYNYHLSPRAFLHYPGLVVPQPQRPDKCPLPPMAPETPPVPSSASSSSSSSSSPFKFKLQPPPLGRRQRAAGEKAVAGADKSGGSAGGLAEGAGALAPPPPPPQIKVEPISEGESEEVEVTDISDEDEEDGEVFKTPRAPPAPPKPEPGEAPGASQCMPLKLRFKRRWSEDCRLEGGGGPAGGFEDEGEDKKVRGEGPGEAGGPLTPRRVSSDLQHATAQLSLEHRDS
# Procedure, shortened: as §1
# ETV3L = target: T5, ETV3L (Homo sapiens, UniProt Q6ZN32 1-361); settings: protein: recombinant; tags: N-terminal GST; dsDNA, one strand shown
# T5 sequence: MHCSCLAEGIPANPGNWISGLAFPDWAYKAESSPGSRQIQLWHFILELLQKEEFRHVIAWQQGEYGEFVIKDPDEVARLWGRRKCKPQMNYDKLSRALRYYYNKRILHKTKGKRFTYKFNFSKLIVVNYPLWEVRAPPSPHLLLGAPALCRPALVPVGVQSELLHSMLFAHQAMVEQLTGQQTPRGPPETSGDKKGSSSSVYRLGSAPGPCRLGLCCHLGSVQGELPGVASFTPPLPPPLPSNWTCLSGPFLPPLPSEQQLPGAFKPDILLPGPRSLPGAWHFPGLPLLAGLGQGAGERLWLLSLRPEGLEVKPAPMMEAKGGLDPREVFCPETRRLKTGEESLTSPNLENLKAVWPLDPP
# Procedure, shortened: as §1
# ETS2 = target: T6, ETS2 (Homo sapiens, UniProt P15036 1-469); settings: protein: recombinant; tags: N-terminal GST; dsDNA, one strand shown
# T6 sequence: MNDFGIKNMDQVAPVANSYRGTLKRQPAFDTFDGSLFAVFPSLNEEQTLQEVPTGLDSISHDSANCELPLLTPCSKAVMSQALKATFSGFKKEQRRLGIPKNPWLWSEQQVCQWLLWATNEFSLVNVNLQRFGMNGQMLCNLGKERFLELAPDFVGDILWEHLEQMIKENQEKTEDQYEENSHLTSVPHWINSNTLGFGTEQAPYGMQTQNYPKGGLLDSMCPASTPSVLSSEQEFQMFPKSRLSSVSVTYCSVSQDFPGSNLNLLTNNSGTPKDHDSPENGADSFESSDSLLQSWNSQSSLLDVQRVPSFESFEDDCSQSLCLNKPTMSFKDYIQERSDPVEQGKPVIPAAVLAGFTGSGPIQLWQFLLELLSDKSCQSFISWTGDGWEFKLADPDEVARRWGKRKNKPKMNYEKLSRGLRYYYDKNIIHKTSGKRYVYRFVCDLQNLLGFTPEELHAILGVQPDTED
# Procedure, shortened: as §1
# SPDEF = target: T7, SPDEF (Homo sapiens, UniProt O95238 1-335); settings: protein: recombinant; tags: N-terminal GST; dsDNA, one strand shown
# T7 sequence: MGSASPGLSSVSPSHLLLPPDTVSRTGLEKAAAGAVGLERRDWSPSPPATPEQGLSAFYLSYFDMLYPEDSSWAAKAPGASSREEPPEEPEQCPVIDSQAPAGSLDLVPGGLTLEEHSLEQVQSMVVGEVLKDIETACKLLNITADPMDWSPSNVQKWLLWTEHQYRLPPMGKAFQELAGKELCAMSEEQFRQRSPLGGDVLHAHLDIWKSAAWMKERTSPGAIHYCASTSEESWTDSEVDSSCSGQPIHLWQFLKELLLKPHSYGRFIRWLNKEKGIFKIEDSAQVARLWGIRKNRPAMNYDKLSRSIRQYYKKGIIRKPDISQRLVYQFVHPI
# Procedure, shortened: as §1
sequence,measurement,setting,value
GTAGAT,binding signal,HSF1,"1 fold enrichment (6-mer frequency, TF over GST control)"
same,binding signal,SPIC,"1.16 fold enrichment (6-mer frequency, TF over GST control)"
same,binding signal,ELK4,"1.01 fold enrichment (6-mer frequency, TF over GST control)"
same,binding signal,ELF3,"1.01 fold enrichment (6-mer frequency, TF over GST control)"
same,binding signal,CRX,"1.07 fold enrichment (6-mer frequency, TF over GST control)"
same,binding signal,ERF,"1.06 fold enrichment (6-mer frequency, TF over GST control)"
same,binding signal,ETV3L,"1.09 fold enrichment (6-mer frequency, TF over GST control)"
same,binding signal,ETS2,"1.02 fold enrichment (6-mer frequency, TF over GST control)"
same,binding signal,SPDEF,"1.04 fold enrichment (6-mer frequency, TF over GST control)"
